For 96 compounds, inhibition results are on record in PubChem BioAssay AID372 (MTDP, 2006).

Hit rate of the full screen: of about 100,000 compounds, about 770 (0.77%) were called active. The sample holds actives, similar compounds and a random draw of the others, so the mix is not that of the screen. No stated cut-off is given here; in the data, active means inhibition above about 50%; inactive means the rest.

As a reminder, the inhibition is the relative decrease from the control value, in per cent.

This assay addresses Gag-Pol polyprotein (Human immunodeficiency virus type 1 group M subtype B (isolate HXB2)) (UniProt P04585). The assay is described as follows: RNase H inhibition, HIV 1 Gag Pol polyprotein, FRET biochemical assay, screening (AID 372). The settings on record: HIV-1 RT RNase H, FRET RNA/DNA substrate fluorescence; at 10 µM; hits give high values.
As for `Cc1cc(C)nc(NS(=O)(=O)c2ccc(NS(=O)(=O)c3ccc4c(c3)C(=O)c3ccccc3-4)cc2)n1`, the inhibition was 15% (inactive). For `O=[N+]([O-])c1ccc(-c2nnc(-c3ccco3)o2)c(Cl)c1` the value was 8% (inactive); for `COc1cccc(C(=O)Nc2ccc(-c3nc4cc(C)ccc4o3)c(O)c2)c1`, 36% (inactive); for `O=C(NC(=S)Nc1cc([N+](=O)[O-])ccc1F)c1cccc(I)c1`, 4% (inactive). Under `NC(=O)c1c(N)sc2c1CCCCCCCCCC2` stands 28% (inactive); under `O=C1c2ccccc2C(=O)c2cc(NC(=O)c3coc4ccccc34)ccc21`, 63% (active); under `Cc1ccc(N2C(=O)NC(=O)/C(=C/c3cn(CC(=O)Nc4ccccc4)c4ccccc34)C2=O)cc1`, 43% (inactive).

Take `COc1ccc(CCC(=O)Nc2sc3c(c2C(N)=O)CCCCCC3)cc1`: the inhibition is 12% (inactive). Under `COc1ccc(C(=O)Nc2ccc(NC(=O)c3ccc(OC)cc3)cc2)cc1` stands 16% (inactive). Under `CC(Nc1cc(N2CCN(C)CC2)ccc1[N+](=O)[O-])c1ccc(Br)cc1` (stereo unspecified) stands 9% (inactive); under `COc1ccc(-n2nc3cc(C)c(NC(=O)COc4ccc([N+](=O)[O-])cc4)cc3n2)cc1`, 6% (inactive).

For the compound `COc1ccc2oc(C)c(C(O)c3ccccc3)c2c1` (stereo unspecified), the inhibition was 0% (inactive). Under `Cc1cc2nn(-c3ccccc3)nc2cc1NC(=O)/C=C/c1ccccc1` stands 12% (inactive); under `O/N=C1\CCCc2c1nc(-c1ccc(F)cc1)n2O`, 0% (inactive); under `N#Cc1c(N)c(C#N)c(-c2ccco2)c2c1CCCC2`, 4% (inactive).

For the compound `O=C(N/N=C/c1ccc([N+](=O)[O-])cc1)c1cc(-c2ccc3ccccc3c2)n[nH]1`, the inhibition is 50% (active). Consider `Cc1ccc2nc(-c3ccc(NC(=O)c4cccc(F)c4)cc3)sc2c1`, for which the inhibition was 43% (inactive). Under `Cc1ccc(N2C(=O)c3cccnc3C2=O)cc1C` stands 50% (active); under `COc1cc(NC(=S)NC(=O)c2ccc(C)c(C)c2)ccc1NC(=O)c1cc2ccccc2o1`, 15% (inactive); under `CCCC(=O)Nc1c(C)ccc2nsnc12`, 0% (inactive). For `CC(=O)/C=C/c1ccc(-c2cc(Cl)ccc2Cl)o1` the value was 54% (active); for `COc1cc(/C=N/N2C(=O)C3C4C=CC(CC4)C3C2=O)cc(I)c1O` (stereo unspecified), 0% (inactive); for `COc1ccc(C(=O)NC(=S)Nc2ccc(-c3nc4cc(C)ccc4o3)c(O)c2)cc1`, 17% (inactive). Under `O=C(Nc1ccccc1C#Cc1ccccc1)C(c1ccccc1)c1ccccc1` stands 8% (inactive); under `Cc1ccc(OCCOC(=O)Nc2ccc(Cl)c(Cl)c2)cc1`, 46% (inactive); under `C=CCN(CC=C)CC(O)CN1C(=O)NC(C)(C)C1=O` (stereo unspecified), 3% (inactive). Take `CCOC(=O)c1cccc(Nc2ncnc3ccc(C)cc23)c1`: the inhibition is 0% (inactive). Under `Nc1c(Cl)cc2c(c1Oc1ccccc1)C(=O)c1ccccc1C2=O` stands 8% (inactive); under `COc1cc([N+](=O)[O-])ccc1NC(=O)c1cc(Cl)ccc1Cl`, 22% (inactive); under `Cc1ccc(N2C(=O)C3C4C=CC(O4)C3C2=O)c(C)c1` (stereo unspecified), 5% (inactive).

Consider `COc1cc(/C=C2\SC(=S)N(Nc3ccccc3)C2=O)cc(OC)c1OC`, for which the inhibition is 4% (inactive). As for `Cc1ccc(C)n1-c1ccc(C(=O)O)c(Cl)c1`, the inhibition is 16% (inactive). As to `CC1=C(C(=O)Nc2ccc(C)cc2)C(c2ccc(Br)cc2)NC(=S)N1` (stereo unspecified), the inhibition is 10% (inactive).

Regarding `CS/C(N)=N\N=C\c1cc([N+](=O)[O-])ccc1O`, the inhibition is 18% (inactive). For `COc1ccc(/C(C)=N/OCC(=O)N2CCN(C(c3ccccc3)c3ccccc3)CC2)cc1OC` the value was 51% (active); for `CCOC(=O)c1c(NC(=O)COc2ccc(Cl)cc2)sc2c1CCN(C(=O)OCC)C2`, 38% (inactive); for `O=C(COc1ccc2ccccc2c1)N/N=C\c1cc(O)c(O)c(Br)c1`, 73% (active). Turning to `COc1cc(C(=O)Nc2ccc(Cc3ccc(NC(=O)c4cc(OC)c(OC)c(OC)c4)cc3)cc2)cc(OC)c1OC`, the inhibition is 1% (inactive).

`Cc1ccccc1N=C(NOCc1ccc(Cl)cc1Cl)c1nonc1N`: the inhibition was 13% (inactive). With `C=CCOc1cccc(/C=N/NC(=O)C(=O)Nc2ccc(C)c(C)c2)c1`, the inhibition is 1% (inactive). Under `COc1cc(NC(=S)NC(=O)c2ccc(Cl)cc2)ccc1NC(=O)c1ccco1` stands 42% (inactive); under `O=C(Nc1nnc(CSCc2ccccc2)s1)Nc1ccc(Cl)cc1Cl`, 39% (inactive); under `Cc1cc2nn(-c3ccc(Cl)cc3)nc2cc1NC(=O)c1ccc(Cl)cc1Cl`, 58% (active).

As to `CC(C)(C)c1ccc(CNc2cc(N3CCOCC3)ccc2[N+](=O)[O-])cc1`, the inhibition was 0% (inactive). For `CC(=C\c1ccccc1)/C=C1/SC(=Nc2ccc(F)cc2)NC1=O` the value was 13% (inactive). For `CC(=O)Nc1ccc(N2C(=O)c3cccc4c(C(=O)c5ccccc5)ccc(c34)C2=O)cc1` the value was 20% (inactive); for `O=C(Nc1ccc(-c2nc3cc(Cl)ccc3o2)cc1)c1sc2ccccc2c1Cl`, 41% (inactive); for `Cc1cc(/C=N/O)c(C)n1-c1ccc(N(C)C)cc1`, 11% (inactive). For `CCc1cc2c(=O)n(N)c(CCC(=O)O)nc2s1` the value was 6% (inactive). On to `O=C1NC(=S)S/C1=C/c1cccc(OCc2ccccc2Cl)c1`, for which the inhibition was 42% (inactive). Under `COc1ccc(/C(N)=N/OC(=O)/C=C/c2ccccc2)cc1` stands 15% (inactive); under `O=C(O)c1ccc(/C=N/Nc2ccc([N+](=O)[O-])cc2)cc1`, 10% (inactive). For `O=C(O)c1cccc(N2C(=O)c3ccc(Br)cc3C2=O)c1` the value was 1% (inactive); for `O=C(N/N=C/c1ccccc1[N+](=O)[O-])c1ccc(O)c(O)c1`, 51% (active). As for `Cc1cccc(-n2c(C)cc(/C=N/NC(N)=S)c2C)c1`, the inhibition is 56% (active). With `COc1ccc(Br)cc1/C=C1\SC(N2CCOCC2)=NC1=O`, the inhibition was 52% (active).

With `CCc1cc(CC)c(/C=N/O)c(CC)c1/C=N/O`, the inhibition is 0% (inactive).

As to `Oc1c(C=Nc2ccccc2)sc2ccccc12`, the inhibition is 4% (inactive).

As for `Cc1ccc(-n2c(C)cc(/C=C3/SC(=S)NC3=O)c2C)cc1`, the inhibition was 5% (inactive). Take `COc1ccc(/C=C2/SC(=O)N(CNc3ccc(I)cc3)C2=O)cc1`: the inhibition is 6% (inactive). Turning to `O=C(c1ccccc1)c1ccc(O)c(O)c1`, the inhibition is 60% (active). In the case of `COc1cccc(OCCn2cc(C=C3C(=O)NC(=S)NC3=O)c3ccccc32)c1`, the inhibition is 57% (active). Under `O=C(Nc1ccc(O)c(-c2nc3ccccc3o2)c1)c1ccc(F)cc1` stands 6% (inactive); under `COc1ccc(C(=O)Nc2ccc(Cc3ccncc3)cc2)cc1OC`, 6% (inactive); under `CC(=O)Nc1ccc(C(=O)NCc2ccco2)cc1`, 57% (active). As to `CC1=NN(C(=O)c2cccc(O)c2)C(O)(c2ccc(Br)cc2)C1` (stereo unspecified), the inhibition is 8% (inactive).

Turning to `O=C(Cc1ccc(Cl)cc1)Nc1ccc2nn(-c3ccc(Cl)cc3)nc2c1`, the inhibition is 51% (active). In the case of `COc1ccc(-c2cc(-c3ccc(OC)cc3)c(C#N)c(SCC(=O)c3ccc(C)cc3)n2)cc1`, the inhibition was 17% (inactive).

`COc1ccc(C2CC(=O)C3=C(C2)NC(C)=C(C(=O)OC2CCCC2)C3c2ccc3c(c2)OCO3)cc1` (stereo unspecified): the inhibition was 3% (inactive). On to `CCN(CC)S(=O)(=O)c1ccc(C(C)(C)C)cc1`, for which the inhibition is 15% (inactive).

Regarding `O=C(Oc1ccc2oc(=O)sc2c1)c1ccccc1`, the inhibition is 6% (inactive). For `Cc1cccc2c(N=NC(=O)COc3cccc(Br)c3)c(O)n(C)c12` the value was 20% (inactive); for `O=C(Nc1ccccc1)Nc1nnc(Cc2ccc(Cl)c(Cl)c2)s1`, 16% (inactive); for `Cc1ccccc1C(=O)Nc1sc2c(c1C(=O)Nc1cccc3ccccc13)CCC2`, 13% (inactive). Regarding `Cc1ccc(-n2nc3cc(C)c(NC(=O)c4ccc(Cl)cc4Cl)cc3n2)cc1`, the inhibition was 1% (inactive). For the compound `COc1cccc(N2C(=O)NC(=O)/C(=C/c3ccc(OC)c4ccccc34)C2=O)c1`, the inhibition is 31% (inactive). Under `COc1ccc(N2C(=O)c3cccc4c([N+](=O)[O-])ccc(c34)C2=O)cc1` stands 16% (inactive). For `COc1ccc(-c2nnc(SCC(=O)c3cccc([N+](=O)[O-])c3)n2-c2ccc(C)cc2)cc1OC` the value was 19% (inactive); for `COC(=O)c1c(NC(=O)c2ccccc2C)sc2c1CCC(C)C2` (stereo unspecified), 12% (inactive); for `CC1=C/C(=N/S(=O)(=O)c2ccc(C)cc2)C=C(Cl)C1=O`, 17% (inactive). Consider `CCCOC(=O)c1ccc(NC(=S)NC(=O)c2ccc(OCCC)cc2)cc1`, for which the inhibition was 20% (inactive). Under `Cc1ccc(OCCOc2cccc(/C=C3\SC(=S)NC3=O)c2)c(C)c1` stands 40% (inactive); under `O=C(Cc1csc(-c2ccccc2)n1)Nc1nccs1`, 0% (inactive). Under `O=C(COc1ccccc1Cl)Nc1cccc(S(=O)(=O)c2cccc(NC(=O)COc3ccccc3Cl)c2)c1` stands 54% (active); under `COc1ccc(OC)c(NC(=O)CN(CCc2ccccc2)S(=O)(=O)c2ccccc2)c1`, 15% (inactive).

On to `O=C(c1ccccc1)c1cccc(NC(=O)C2CCCCC2)c1`, for which the inhibition is 51% (active). For the compound `Cc1ccc(C)c(OCCOc2ccc(/C=C3\SC(=S)NC3=O)cc2)c1`, the inhibition is 43% (inactive).

Turning to `Cc1cccc(NC(=O)c2cc(Cl)ccc2Cl)n1`, the inhibition was 54% (active). Turning to `CC(=O)Oc1ccc(/C=C2/N=C(c3cccc([N+](=O)[O-])c3)OC2=O)cc1`, the inhibition was 14% (inactive). `Clc1cccc(Cl)c1OCCCN1CCCC1`: the inhibition was 7% (inactive). For `Cc1ccc2oc(-c3ccc(NC(=O)COc4ccc(Cl)cc4)cc3)nc2c1` the value was 28% (inactive). As for `O=C(/C=C/c1ccccc1Cl)c1c(-c2ccccc2)c2cc(Br)ccc2[nH]c1=O`, the inhibition was 49% (inactive). For `CCc1nn(-c2ccccc2)c2nc(-c3ccccc3C)c3cc(OC)c(OC)cc3c12` the value was 13% (inactive); for `Cc1ccc(-c2nc3ccccc3s2)cc1NC(=O)c1ccc(Cl)c([N+](=O)[O-])c1`, 3% (inactive).

In the case of `Cc1cc(C)c(C#N)c(SCC(=O)Nc2ccc(Cl)cc2)n1`, the inhibition was 1% (inactive).

Consider `CCn1c2ccccc2c2cc(CN3CCC(C)CC3)ccc21`, for which the inhibition is 7% (inactive).
